From PubChem BioAssay
A selection: hits, their analogues and other compounds. The true share with any hit is near 12%.
PLK1 PBD block = blocks phosphopeptide binding to human PLK1 polo-box domain. Plk1 PBD binding of FITC phosphopeptide, fluorescence polarization. Potency, µM, for the others: max response, negative = inhibition, hits mostly inhibitors. actives 2.8% (n = 360,000). P53350; also: series mostly up to about 57 µM; % is scaled to controls: 0 for no effect and ±100 for the full control effect; nearly all actives have a fitted effect of over 65% in size
HP1b binding inh = HP1-beta chromodomain-methylated histone interaction inhibition; Potency, µM (series often up to 114 µM), inactives show at the highest dose activity change, negative = inhibition, most hits filed as inhibitors; AlphaScreen HP1-beta / biotin-H3K9me3 peptide binding; AID 540317; actives 0.56% (n = 390,000); also: nearly all actives have a fitted effect of over 70% in size
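AlphaScreen: HP1-beta (50 nM) preformed 30 min with biotin-H3(1-18)K9me3 peptide (50 nM) in PBS pH 7.4, 0.01% Tween-20. Compound added for 30 min at RT, then streptavidin donor/nickel chelate acceptor beads (10 ug/mL) for 30 min.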
BAZ2B inh = BAZ2B (human) inhibition | Q9UIF8 | AlphaScreen BAZ2B-H3K14Ac peptide displacement | Potency, µM (series often up to 114 µM), inactives show top-dose activity change, negative = inhibition, actives largely listed as inhibitors | actives 4.4% (n = 360,000); also: % is scaled to controls: 0 for no effect and ±100 for the full control effect; nearly all actives have a fitted effect of over 60% in size
Target sequence (Q9UIF8 whole entry, looked up): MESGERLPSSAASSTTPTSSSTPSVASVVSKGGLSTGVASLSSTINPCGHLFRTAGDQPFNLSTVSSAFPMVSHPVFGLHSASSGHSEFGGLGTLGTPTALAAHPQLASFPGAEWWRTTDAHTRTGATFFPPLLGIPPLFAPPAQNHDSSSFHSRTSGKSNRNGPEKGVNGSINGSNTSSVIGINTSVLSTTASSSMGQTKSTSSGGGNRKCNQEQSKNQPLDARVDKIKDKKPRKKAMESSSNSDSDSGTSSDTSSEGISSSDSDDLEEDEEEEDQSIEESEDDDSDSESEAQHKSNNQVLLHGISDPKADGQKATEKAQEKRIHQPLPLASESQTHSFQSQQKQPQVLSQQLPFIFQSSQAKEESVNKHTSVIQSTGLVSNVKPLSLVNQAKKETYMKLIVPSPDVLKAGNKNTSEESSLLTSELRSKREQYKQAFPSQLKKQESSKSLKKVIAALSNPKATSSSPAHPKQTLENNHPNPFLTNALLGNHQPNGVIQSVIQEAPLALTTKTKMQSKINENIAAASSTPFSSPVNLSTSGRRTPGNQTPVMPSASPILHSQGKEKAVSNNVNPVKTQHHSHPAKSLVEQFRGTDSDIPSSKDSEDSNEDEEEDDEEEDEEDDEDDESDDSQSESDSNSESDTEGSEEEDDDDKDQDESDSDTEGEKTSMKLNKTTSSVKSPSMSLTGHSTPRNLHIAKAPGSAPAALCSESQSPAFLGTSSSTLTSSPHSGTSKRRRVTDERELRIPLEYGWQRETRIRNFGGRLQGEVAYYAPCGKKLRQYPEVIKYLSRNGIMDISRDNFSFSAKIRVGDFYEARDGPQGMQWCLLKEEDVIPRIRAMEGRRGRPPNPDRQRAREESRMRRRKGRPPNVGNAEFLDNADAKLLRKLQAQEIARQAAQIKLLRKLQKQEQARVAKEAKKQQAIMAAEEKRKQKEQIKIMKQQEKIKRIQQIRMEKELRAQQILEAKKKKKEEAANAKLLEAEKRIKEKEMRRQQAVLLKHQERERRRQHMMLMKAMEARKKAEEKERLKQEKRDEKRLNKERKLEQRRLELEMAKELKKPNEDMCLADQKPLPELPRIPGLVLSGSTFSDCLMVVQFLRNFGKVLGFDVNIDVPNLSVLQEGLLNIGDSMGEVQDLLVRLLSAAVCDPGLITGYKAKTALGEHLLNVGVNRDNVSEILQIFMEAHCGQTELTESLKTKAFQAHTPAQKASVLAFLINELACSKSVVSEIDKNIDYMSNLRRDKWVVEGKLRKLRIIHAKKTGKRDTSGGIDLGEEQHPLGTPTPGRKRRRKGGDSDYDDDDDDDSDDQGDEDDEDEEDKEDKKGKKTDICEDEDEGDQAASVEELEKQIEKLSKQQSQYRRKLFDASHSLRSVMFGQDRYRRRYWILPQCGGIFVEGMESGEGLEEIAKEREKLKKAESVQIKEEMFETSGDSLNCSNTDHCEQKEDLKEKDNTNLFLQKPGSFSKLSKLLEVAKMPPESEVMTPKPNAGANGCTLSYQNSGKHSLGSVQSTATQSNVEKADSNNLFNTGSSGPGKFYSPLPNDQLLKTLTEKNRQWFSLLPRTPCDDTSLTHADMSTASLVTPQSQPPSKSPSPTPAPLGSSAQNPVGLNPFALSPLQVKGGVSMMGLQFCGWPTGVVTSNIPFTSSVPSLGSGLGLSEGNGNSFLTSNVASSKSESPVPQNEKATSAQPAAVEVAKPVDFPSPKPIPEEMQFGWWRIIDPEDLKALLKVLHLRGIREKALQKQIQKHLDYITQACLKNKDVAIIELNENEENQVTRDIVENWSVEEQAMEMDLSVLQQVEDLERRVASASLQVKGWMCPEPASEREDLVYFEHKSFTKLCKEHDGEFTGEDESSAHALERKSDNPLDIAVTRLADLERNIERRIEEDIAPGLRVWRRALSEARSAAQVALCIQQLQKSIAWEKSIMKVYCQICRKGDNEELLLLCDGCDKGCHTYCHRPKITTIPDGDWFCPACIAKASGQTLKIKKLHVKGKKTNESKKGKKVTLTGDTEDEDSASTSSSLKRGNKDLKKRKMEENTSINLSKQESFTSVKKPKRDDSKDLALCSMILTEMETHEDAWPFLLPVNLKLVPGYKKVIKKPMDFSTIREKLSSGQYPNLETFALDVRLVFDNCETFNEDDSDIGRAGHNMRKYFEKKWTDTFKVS
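AlphaScreen displacement of biotin-H3(5-23)K14Ac peptide (50 nM final) from BAZ2B (50 nM final) in PBS pH 7.4, 0.01% Tween-20; complex preformed 30 min RT, then compounds (top 110 uM) 30 min RT, beads 20 min dark.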
JMJD2A Tudor inh = inhibitors of human JMJD2A Tudor domain; O75164; AlphaScreen JMJD2A-Tudor / H3K4me3 peptide binding; Potency, µM (doses to about 114 µM), inactives show at the highest dose activity change, negative = inhibition, usual class: inhibitors; actives 4.4% (n = 390,000); AID 504339; also: % is scaled to controls: 0 for no effect and ±100 for the full control effect; nearly all actives have a fitted effect of over 50% in size
Sfp PPTase inh = Sfp phosphopantetheinyl transferase inhibition | AID 1490 | Potency, µM, for the others: largest response in the series, negative = inhibition, actives largely listed as inhibitors | actives 3.5% (n = 310,000) | Biochemical Sfp PPTase activity, qHTS;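 also: the enzyme is Sfp with the accession as filed and its product quenches rhodamine fluorescence; 0% = enzyme reaction without inhibitor and -100% = no enzyme wells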
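Compounds were incubated with enzyme (final 15 nM) for 15 min at room temperature before substrate addition started the reaction. Fluorescence at 525 nm excitation, 598 nm emission was recorded immediately and after 30 minutes.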
G9a inh = blocks human histone lysine methyltransferase G9a; G9a H3K9 monomethylation, AlphaScreen, 2 h; Q96KQ7; AID 504332; actives 8.8% (n = 350,000); Potency, µM (top dose mostly 102 µM), without a hit: at the top dose activity, negative = inhibition, actives largely listed as inhibitors; also: % is scaled to controls: 0 for no effect and ±100 for the full control effect; nearly all actives have a fitted effect of over 75% in size
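AlphaScreen detection with an anti-monomethyl H3K9 antibody quantified product after a 2 h room-temperature reaction containing 500 nM biotinylated H3K9 peptide, 20 µM SAM and 20 nM enzyme, which had been preincubated 15 min with compound.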
An asterisk follows results filed as active; [ ] = remark or other dose. Calls follow the shape of the dose curve; as a rule, active = well fitted curve in the direction sought with a large enough effect; inconclusive = small, poorly fitted or top-dose-only effect, or another doubt; inactive = no such curve, though single readings can be large; an effect the other way counts as inactive or inconclusive. Potency is read from the fitted curve at half-maximal effect.

How did CC(=O)COC(=O)c1ccc2noc(-c3ccccc3)c2c1 do in these assays?
PLK1 PBD block: -0.8%; HP1b binding inh: 7.9%; BAZ2B inh: 50.1µM*; JMJD2A Tudor inh: -32.2%; Sfp PPTase inh: 1.6%; G9a inh: -5.4%

Results for Cc1c(NC(=O)COC(=O)c2c3c(nc4ccccc24)CCCC3)c(=O)n(-c2ccccc2)n1C ?
PLK1 PBD block: -2.2%; HP1b binding inh: 44.3%; BAZ2B inh: 9.0%; JMJD2A Tudor inh: -6.5%; Sfp PPTase inh: 12.4%; G9a inh: 23.8%[59 µM]

What do the screens show for `COc1cccc(C(=O)Nc2cccc(-c3cn4ccsc4n3)c2)c1OC`?
HP1b binding inh: 9.4%[57 µM]; BAZ2B inh: inconclusive; JMJD2A Tudor inh: -34.1%; G9a inh: -28.8%[59 µM]

How did CCOc1ccc(C(=O)CCC(=O)NN2CCCCC2)cc1 do in these assays?
PLK1 PBD block: -1.2%

How did Cc1ccc(Cl)cc1N1CCN(CC(O)COC(C)C)CC1 (stereo not given) do in these assays?
PLK1 PBD block: -3.4%; HP1b binding inh: 41.1%; BAZ2B inh: 1.6%; JMJD2A Tudor inh: -9.4%; Sfp PPTase inh: 2.9%

How did Cc1cc(C)c2c(N)c(C(=O)NCc3ccco3)sc2n1 do in these assays?
PLK1 PBD block: 1.0%; HP1b binding inh: 29.7%; BAZ2B inh: -1.5%; JMJD2A Tudor inh: -12.1%; Sfp PPTase inh: -9.5%; G9a inh: 10µM*

Results for C=C(C)CSc1cc(C)c(C#N)c2nc3ccccc3n12 ?
PLK1 PBD block: 26.7µM*; HP1b binding inh: 42.6%; BAZ2B inh: -24.2%; JMJD2A Tudor inh: -12.6%; Sfp PPTase inh: 31.6µM*; G9a inh: 1.41µM*

What do the screens show for `CCCCCCn1c(-c2ccco2)nc2oc3cc(OC)ccc3c(=O)c2c1=O`?
PLK1 PBD block: -6.4%; HP1b binding inh: 35.0%; BAZ2B inh: -26.0%; JMJD2A Tudor inh: -18.7%; Sfp PPTase inh: 4.7%; G9a inh: 20µM*

What do the screens show for `Cc1ccccc1CS(=O)(=O)Cc1ccc(C(=O)NCc2ccccn2)o1`?
PLK1 PBD block: -9.9%; HP1b binding inh: 40.2%; BAZ2B inh: 50.1µM*; JMJD2A Tudor inh: -16.5%; Sfp PPTase inh: 2.3%; G9a inh: 40.4%[0.501 µM]

How did COc1ccc(C2=N[C@@H](C(C)C)CO2)cc1 do in these assays?
Sfp PPTase inh: 11.6%; G9a inh: 2.0%[135 µM]

How did Cc1c(Cl)cnc(NC(=O)COC(=O)c2nn(C)c(=O)c3ccccc23)c1Cl do in these assays?
PLK1 PBD block: -15.5%; HP1b binding inh: 13.6%; BAZ2B inh: inconclusive; JMJD2A Tudor inh: -24.1%; Sfp PPTase inh: -6.9%; G9a inh: 44.7µM*

What do the screens show for `Cc1ccc(S(=O)(=O)c2nnn3c2nc(Nc2ccc(C(C)C)cc2)c2sccc23)cc1C`?
HP1b binding inh: 34.7%; BAZ2B inh: 2.6%; JMJD2A Tudor inh: 3.7%; G9a inh: -3.2%[59 µM]

Results for C/C(=N\NC(=O)CNc1cccc(Cl)c1C)c1cccs1 ?
PLK1 PBD block: -9.8%; HP1b binding inh: 7.5%; BAZ2B inh: 3.0%; JMJD2A Tudor inh: -7.7%; Sfp PPTase inh: 11.1%

How did COCc1nnc(NC(=O)COc2ccc3c(c2)OCO3)s1 do in these assays?
PLK1 PBD block: 16.8µM*; HP1b binding inh: inconclusive; BAZ2B inh: -30.5%; JMJD2A Tudor inh: -21.6%; Sfp PPTase inh: 56.2µM*; G9a inh: 22.4µM*

What do the screens show for `CC1(C)CC(N2CCCCC2)=CC(=[N+]2CCCCC2)C1`?
PLK1 PBD block: -2.5%; HP1b binding inh: 7.8%; BAZ2B inh: -16.6%; JMJD2A Tudor inh: -16.5%; Sfp PPTase inh: 7.4%; G9a inh: inconclusive

How did COc1ccc(NC(=O)N2CC3(CCNCC3)C2)cc1 do in these assays?
Sfp PPTase inh: -0.1%; G9a inh: -1.9%[12.7 µM]

How did COC(=O)c1ccccc1NC(=O)Cn1cnc2ccc(S(=O)(=O)N3CCC(C)CC3)cc2c1=O do in these assays?
PLK1 PBD block: -5.8%; HP1b binding inh: 45.1%; BAZ2B inh: 7.7%; JMJD2A Tudor inh: -6.1%[11.4 µM]; Sfp PPTase inh: 89.1µM*; G9a inh: inconclusive

What do the screens show for `Oc1cccc(C=NN=C2c3ccccc3-c3ccccc32)c1`?
PLK1 PBD block: -0.7%; HP1b binding inh: inconclusive; JMJD2A Tudor inh: 44.7µM*

How did CC1(C)C(O)C=C[C@@]2(C)C1CC(=O)O[C@@]1(C)C3=CC(=O)OC(c4ccoc4)[C@]3(C)CCC21 (stereo not given in full) do in these assays?
Sfp PPTase inh: -5.4%; G9a inh: -16.7%[2.33 µM]

Results for CCc1ccc(NC(=O)CSc2c(C)cnc3c2c(=O)n(C)c(=O)n3C)cc1 ?
HP1b binding inh: 32.1%; BAZ2B inh: 5.1%; JMJD2A Tudor inh: -1.9%; G9a inh: -3.3%[59 µM]

How did COc1cc(-c2nc3sccn3c2Nc2c(C)cccc2C)ccc1O do in these assays?
HP1b binding inh: inconclusive; BAZ2B inh: 11.8%; JMJD2A Tudor inh: 56.2µM*; G9a inh: 7.6%[59 µM]

Results for O=C(CCc1ccc(S(=O)(=O)NC2CCCCC2)cc1)NCc1ccc(Cl)cc1 ?
PLK1 PBD block: -5.3%; HP1b binding inh: 28.8%; BAZ2B inh: 8.2%; JMJD2A Tudor inh: -1.0%; Sfp PPTase inh: 20.9%; G9a inh: 24.7%[2.33 µM]

What do the screens show for `CN(CC(=O)Nc1ccc([N+](=O)[O-])cc1Br)Cc1c(F)cccc1Cl`?
PLK1 PBD block: 26.7µM*; HP1b binding inh: -16.6%; BAZ2B inh: -26.2%; JMJD2A Tudor inh: inconclusive; Sfp PPTase inh: -1.3%; G9a inh: inconclusive

What do the screens show for `COc1cc(NC(=O)c2ccc3c(c2)OCO3)ccc1NC(=O)C(C)C`?
PLK1 PBD block: 29.9µM*; HP1b binding inh: inconclusive; BAZ2B inh: -1.1%; JMJD2A Tudor inh: 79.4µM*; Sfp PPTase inh: 10.8%; G9a inh: -5.7%

Results for COc1ccc(Nc2ccc([N+](=O)[O-])cc2[N+](=O)[O-])cc1 ?
PLK1 PBD block: -16.7%; HP1b binding inh: inconclusive; BAZ2B inh: 25.1µM*; JMJD2A Tudor inh: 50.1µM*; Sfp PPTase inh: -0.3%; G9a inh: 12.6µM*

How did Cc1onc(-c2ccccc2)c1C(=O)N1CCCC1 do in these assays?
PLK1 PBD block: -11.4%; HP1b binding inh: 31.8%; BAZ2B inh: 50.1µM*; JMJD2A Tudor inh: -17.3%; Sfp PPTase inh: 14.1%; G9a inh: 55.2%

What do the screens show for `Cn1c(=O)c2[nH]c(=O)cnc2n(C)c1=S`?
PLK1 PBD block: 29.9µM*; HP1b binding inh: -10.0%; BAZ2B inh: -14.8%; JMJD2A Tudor inh: -5.8%; Sfp PPTase inh: 17.8µM*; G9a inh: 50.1µM*

What do the screens show for `CCCSc1ncc(Cl)c(C(=O)Nc2c(C(=O)Nc3ccc(OC)cc3)oc3ccccc23)n1`?
HP1b binding inh: 31.0%; BAZ2B inh: 0.7%; JMJD2A Tudor inh: -6.6%; G9a inh: -3.7%[59 µM]
